Rows were chosen to be rich in hits. Some 10% of all compounds tested hit in one or more screens of this group.
PNC assembly inh: High Content Assay for Compounds that inhibit the Assembly of the Perinucleolar Compartment; activity change (PNC), negative = inhibition, % at 10 µM; PC3M PTB-GFP, PNC prevalence imaging, 16 h; active compounds read low; AID 2417, 2010; hit rate 3.1% among 140,000;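 active = readout at or below -70, meaning at least 70% loss of cells showing the perinucleolar compartment, a nuclear body marking cancer cells; inconclusive = readout between -30 and a set limit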;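 note: plate controls were DMSO wells for no effect and camptothecin positive control wells for full effect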
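PC3M cells stably expressing PTB-GFP, 750–1000 cells/well, treated 16 h at 37 °C with compound (23 nl of library stock), in duplicate. After paraformaldehyde fixation and Hoechst stain, imaged at 20x; PNC prevalence scored by image analysis.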
HPGD inh: qHTS Assay for Inhibitors of HPGD (15-Hydroxyprostaglandin Dehydrogenase); hit rate 4.3% among 150,000; purified HPGD, NADH fluorescence kinetic, PGE2 substrate; 15-hydroxyprostaglandin dehydrogenase [NAD(+)] (Homo sapiens), P15428; Potency, µM, inactives show at the highest dose activity change, negative = inhibition, most hits filed as inhibitors; note: potency is the fitted concentration of half-maximal effect
Target sequence (P15428 whole entry, looked up): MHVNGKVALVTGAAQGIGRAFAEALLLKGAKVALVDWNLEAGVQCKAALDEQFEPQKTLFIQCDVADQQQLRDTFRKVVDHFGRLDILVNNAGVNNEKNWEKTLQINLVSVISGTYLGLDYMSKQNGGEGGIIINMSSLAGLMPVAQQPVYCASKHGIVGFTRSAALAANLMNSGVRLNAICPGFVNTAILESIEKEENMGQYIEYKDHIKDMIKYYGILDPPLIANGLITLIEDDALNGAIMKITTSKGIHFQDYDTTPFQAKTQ
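NADH formation kinetics: reaction with 30 uM PGE2 and 1 mM NAD+ (final), 20 nM enzyme, Tris-HCl pH 8 with Tween 20, after 15 min compound preincubation at room temperature. Fluorescence change, last versus first of five reads.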
ALDH1A1 block: qHTS Assay for Inhibitors of Aldehyde Dehydrogenase 1 (ALDH1A1). Purified ALDH1A1, NADH fluorescence, propionaldehyde substrate. hit rate 7.3% among 220,000. Aldehyde dehydrogenase 1A1 (Homo sapiens), P00352. Potency, µM (highest dose often 75.3 µM), for inactives: at the highest dose activity, negative = inhibition, hits mostly inhibitors;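 note: potency is the fitted concentration of half-maximal effect; plate controls were no enzyme wells and a reference inhibitor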
Luc counter: Counterscreen for Luciferase (Kinase-Glo TM) Inhibition | Luciferin 4-monooxygenase (Photuris pensylvanica), Q27757 | AID 1379, 2008 | Kinase-Glo luciferase, ATP luminescence, 8 min | hit rate 0.28% among 200,000 | Potency, µM (highest dose often 38.3 µM), without a hit: at the top dose activity change, negative = inhibition, hits mostly inhibitors; active = well fitted inhibition curve with a large enough effect; inconclusive = small, poorly fitted or top-dose-only effect; note: potency is the fitted concentration of half-maximal effect; nearly all actives have a fitted effect of over 60% in size
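Substrate mix (final 50 mM imidazole pH 7.2, 50 mM KCl, 7 mM MgCl2, 10 uM ATP, 0.01% Tween 20, 0.05% BSA) plus pin-tool compound, then Kinase-Glo detection mix; 8 min ambient, luminescence read.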
LMNA splice mod: qHTS Assay for Modulators of Lamin A Splicing | HeLa LMNA splicing GFP/RFP minigene ratio, 48 h | Potency, µM (series often up to 46.1 µM), for the others: top-dose ratio change, negative = inhibition, actives largely listed as inhibitors | hit rate 0.01% among 200,000; active = well fitted inhibition curve with a large enough effect in the signal ratio, with a control signal flat, not every such curve was filed as active; inconclusive = small, poorly fitted or top-dose-only effect, or effect the other way, or a change in a side signal; the % refers to the signal ratio; note: potency is the fitted concentration of half-maximal effect
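S3 HeLa cells stably expressing lamin A-EGFP splicing minigene plus DsRed2, 600 cells/well, 48 h compound exposure at 37C. Laser-scanning cytometry; analysed as GFP (500-530 nm)/RFP (575-640 nm) total intensity ratio; 0.5% DMSO vehicle.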
Active calls of the source: *; ? = inconclusive; · = not tested or not shown; ! = not active in a repeat; [ ] = remark or other dose. Unless noted, calls come from the whole dose curve; as a rule, active = well fitted inhibition curve with a large enough effect (not every such curve was filed as active); inconclusive = small, poorly fitted or top-dose-only effect, or another doubt; inactive = no such curve, though single readings can be large or run the other way. Unless noted, % is set by controls: 0 for no effect and ±100 for the full control effect.

SMILES	PNC assembly inh	HPGD inh	ALDH1A1 block	Luc counter	LMNA splice mod
Cc1cc(F)ccc1NCc1cc2c(cc1[N+](=O)[O-])OCO2	7	-17%	11µM*	5%	15%
CCOC(=O)C1CCN(S(=O)(=O)c2ccc(-n3cnnn3)c(C)c2)CC1	-100*	-7%	-3%	-5%	?
Cc1cccc(Cn2cccc2CNS(=O)(=O)c2ccccc2F)c1	·	·	·	·	11%[46 µM]
O=C(OCc1cc2ccccc2[nH]c1=O)c1ccccc1	6	-14%	-8%	11%	2%
Cc1ccc(C(C(=O)NC2CCCCC2)N(Cc2cccnc2)C(=O)C2COc3ccccc3O2)o1 (stereo not drawn)	?	-8%	13µM*	-8%	-1%
CC1C/C(=C/c2ccco2)C(=O)/C(=C/c2ccco2)C1 (stereo not drawn)	10	-17%	14µM*	2%	?
O=C1CCCC/C1=C/Nc1ccc(S(=O)(=O)Nc2ncccn2)cc1	?	-27%	22µM*	0%	1%
O=C(/C=C/c1ccc(OC(F)F)cc1)OCC(=O)N1CCN(C(=O)c2ccco2)CC1	13	-6%	18µM*	2%	-8%
CCCCC(=O)N1CCCC(c2nc3c(nnn3Cc3cc(C)ccc3C)c(=O)[nH]2)C1 (stereo not drawn)	?	2.2µM*	?	-4%	5%
Clc1cccc(-c2ccc(CNCCCN3CCOCC3)o2)c1	·	·	28µM*	6%	·
Cc1cn([C@H]2C[C@@H](N=[N+]=[N-])[C@@H](CO)O2)c(=O)[nH]c1=O	·	-9%	-6%	-2%	?
CC(C)CCn1c(SCc2ccc(Cl)cc2)nc2c1c(=O)[nH]c(=O)n2C	-6	25µM*	11µM*	-2%	?
Cc1cc(C(=O)CSc2nncs2)c(C)n1Cc1ccco1	·	·	?	2%	·
CN(C(=O)c1cccn(Cc2ccccc2)c1=O)c1ccccc1	·	·	-3%	-2%	·
COc1cc(C(=O)/C=C/Nc2ccc(NC(C)=O)cc2)cc(OC)c1OC	-95*	28µM*	-2%	-3%	?
Cc1ccc(Cl)cc1NC(=O)CCCn1c(=O)c2cccn2c2ccccc21	·	·	·	·	-9%[46 µM]
Cc1ccc(NC(=O)/C=C/c2ccco2)cc1F	·	·	·	·	-13%[46 µM]
CC(=O)c1ccc(NC(=S)NC(=O)c2c(Cl)c(C)nn2C)cc1	-109*	-5%	?	-4%	11%
CN(C)S(=O)(=O)N1CCN(C(=O)N(c2ccccc2)c2ccccc2)CC1	?	-4%	?	-3%	15%
Cc1cccc(N2CCN(C(=O)CN3CCOc4ccccc43)CC2C)c1 (stereo not drawn)	6	0%	?	-2%	3%
CC1(C)CC(=O)C(N=Nc2c(Cl)cc(Cl)cc2Cl)=C(O)C1	?	-16%	2µM*	-1%	-8%
COc1ccc(CNc2nc(SCC(=O)NCc3ccco3)nc3ccccc23)cc1	?	10µM*	?	8%	0%
Cc1nn(Cc2ccccc2Cl)c(C)c1NC(=O)CCCn1nc([N+](=O)[O-])c(Cl)c1C	-11	-10%	8.9µM*	10%	-14%
CC(C)(C)c1cc(Cc2ccccc2)[nH]n1	24	20µM*	3%	1%	5%
CC1(C)CC(=O)C(C(C2=C(O)CC(C)(C)CC2=O)c2ccco2)C(=O)C1 (stereo not drawn)	6	10µM*	?	-4%	10%
SMILES	PNC assembly inh	HPGD inh	ALDH1A1 block	Luc counter	LMNA splice mod
CCOc1ccc(-n2c(SCC(=O)NCC3CCCO3)nc3c([nH]c4ccccc43)c2=O)cc1 (stereo not drawn)	·	·	·	·	-1%[46 µM]
NCCC[C@H](N)CC(=O)N[C@H]1CNC(=O)[C@@H]([C@@H]2C[C@H](O)N=C(N)N2)NC(=O)/C(=C/NC(N)=O)NC(=O)[C@@H](CO)NC(=O)[C@@H](CO)NC1=O	·	3%	14%[20.9 µM]	1%[17.1 µM]	?
O=c1c(Cl)c(Cl)cnn1Cc1ccccc1Cl	?	-14%	7%	-4%	?
CS(=O)(=O)c1ccc2nc(NC3(C(F)(F)F)N=C4SCCN4C3=O)sc2c1 (stereo not drawn)	-106*	0%	5%	-2%	3%
O=C(COC(=O)Cn1cnc2ccccc21)NCCc1ccc(Cl)cc1	?	-9%	13µM*	-4%	3%
CC(=O)Nc1ccc(N=Nc2c(C)[nH]n(C(N)=S)c2=O)cc1	·	·	?	1%	·
CCCCCCCCCCCCC/C=C\[C@@H](O)[C@@H](N)CO	·	1%	-5%	-1%	·
N#C/C(=C\c1c(N2CCCCC2)nc2ccccn2c1=O)C(=O)NCc1ccco1	-15	-27%	28µM*	-5%	0%
COCCCNc1oc(COc2ccc(Cl)cc2Cl)nc1C#N	?	28µM*	0%	0%	0%
CCOc1cccc(CNc2ccc(O)cc2)c1OCc1ccccc1Cl	-5	-24%	?	1%	-7%
O=C(COc1ccc2ccccc2c1)NC1CC1	59	32µM*	-7%	-5%	18%
COc1cc(O)oc1C=Nc1ccc(C(=O)O)cc1	·	·	-5%	13µM*	19%[9.22 µM]
COc1ccc(-c2cc(CNC(=O)CCl)on2)cc1	42	-6%	?	-5%	?
CC1=CC(=O)c2ccccc2C1=O	-25	?	14µM*!	-6%	?
C/C(=N\NC(=O)CSc1nc2ccccc2[nH]1)c1ccncc1	·	·	?	9%	·
CC1(C)Cc2c(sc3c2c(=O)n(Cc2ccccc2)c2nncn32)CO1	13	-13%	4%	13%	5%
Cn1c(=O)cc(NCc2ccccc2)[nH]c1=O	-91*	-17%	-3%	0%	-3%
Clc1cccc(CN2CCC(Cc3ccccc3)CC2)c1	-11	·	20µM*	·	?
COc1ccc(-n2c(CN3CCN(c4ccccn4)CC3)nc3ccc([N+](=O)[O-])cc3c2=O)c(OC)c1	·	·	?	5%	-14%[46 µM]
CC1CCN(CCc2nc3cc(NC(=O)Nc4ccccc4)ccc3n2C)CC1	-2	-7%	4%	-4%	-5%
Nc1nc2n(n1)C1(CCCCC1)C1=C(CCCC1)N2	14	-1%	?	1%	-6%
COc1ccc(C)cc1NS(=O)(=O)c1ccc(NS(=O)(=O)c2ccc(NC(C)=O)cc2)cc1	10	-13%	22µM*	2%	-21%
CC(=O)N1CCC2(CC1)CN(Cc1ccc(C#N)cc1)C2	·	-10%	-3%	-1%	·
Clc1ccc(OCc2nn3c(C4CCCCC4)nnc3s2)c(Cl)c1	-82*	2.8µM*	?	-2%	?
Cn1ccnc1/C(=N\NC(=O)c1ccccc1)c1cccc([N+](=O)[O-])c1	·	·	?	-4%	?
CCn1c(=O)cc(SCC(=O)N2CCC(C)CC2)c2ccccc21	-2	5µM*	20µM*	-1%	-24%

Assay outcomes: PubChem BioAssay, National Center for Advancing Translational Sciences (NCATS)
